Only some compounds are listed: those with a hit (about 7.3% of all), similar ones and a draw of the others.
Tau fibril FP = tau fibrillization inhibition (FP); P10636; K18 P301L tau heparin fibrillization, Alexa594 FP, 6 h; Potency, µM (highest dose often 57.7 µM), without a hit: at the highest dose activity, negative = inhibition, usual class: inhibitors; actives 0.39% (n = 280,000); AID 1468; also: nearly all actives have a fitted effect of over 55% in size
Target sequence (P10636 561-689 P618L limits assumed): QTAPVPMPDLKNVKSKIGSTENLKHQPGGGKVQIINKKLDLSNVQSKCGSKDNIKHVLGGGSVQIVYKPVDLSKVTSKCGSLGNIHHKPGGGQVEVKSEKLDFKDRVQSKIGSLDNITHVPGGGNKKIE
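Recombinant K18 P301L […], labeled with Alexa 594 at 0.24 uM over 15 uM unlabeled; heparin inducer 20 uM final; 37 C, 6 hr; FP endpoint.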
VP16 counter = inhibits Gal4-VP16 luciferase reporter, ROR gamma counter-screen; Drosophila S2 Gal4-VP16 UAS-luciferase, luminescence, 20 h; Potency, µM (series often up to 53.6 µM), without a hit: top-dose activity, negative = inhibition, usual class: inhibitors; actives 3.5% (n = 310,000); AID 2546;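 also: Gal4-VP16 expression switched on by copper sulfate through the metallothionein promoter; nearly all actives have a fitted effect of over 50% in size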
RORgamma inh = blocks mouse ROR gamma transcriptional activity; P51450; Drosophila S2 Gal4-RORgamma UAS-luciferase reporter, 20 h; Potency, µM (top dose mostly 53.6 µM), for the others: top-dose activity change, negative = inhibition, usual class: inhibitors; actives 5.4% (n = 310,000); AID 2551; also: nearly all actives have a fitted effect of over 60% in size
Target sequence (P51450 whole entry, looked up, the tested form may be a part): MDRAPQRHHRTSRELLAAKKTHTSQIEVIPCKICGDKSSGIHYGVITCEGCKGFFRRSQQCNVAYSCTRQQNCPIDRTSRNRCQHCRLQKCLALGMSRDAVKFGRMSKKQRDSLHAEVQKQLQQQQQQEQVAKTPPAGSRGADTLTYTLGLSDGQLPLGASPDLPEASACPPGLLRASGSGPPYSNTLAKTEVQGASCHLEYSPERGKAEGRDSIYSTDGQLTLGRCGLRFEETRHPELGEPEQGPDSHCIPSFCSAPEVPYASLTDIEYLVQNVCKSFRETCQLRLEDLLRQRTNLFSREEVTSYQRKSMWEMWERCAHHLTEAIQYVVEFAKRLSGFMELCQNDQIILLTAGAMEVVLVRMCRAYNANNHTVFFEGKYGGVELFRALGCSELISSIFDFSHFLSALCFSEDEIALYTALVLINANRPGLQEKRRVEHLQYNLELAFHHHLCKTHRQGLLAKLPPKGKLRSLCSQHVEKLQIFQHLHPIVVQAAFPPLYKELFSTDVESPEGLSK
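In this cell-based reporter format, copper sulfate (700 uM final) drives Gal4–ROR gamma fusion expression from a metallothionein promoter in Drosophila Schneider cells; compounds preincubated 1 hr, reporter read after 20 hr at ambient temperature.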
Tau ThT inhib = blocks human tau fibril formation measured by thioflavin T. Potency, µM (titrated, usually from 57.4 µM), inactives show top-dose activity, negative = inhibition, hits mostly inhibitors. actives 2.1% (n = 270,000). AID 1460. recombinant tau K18 P301L, heparin-induced fibrillization, ThT fluorescence. P10636; also: nearly all actives have a fitted effect of over 55% in size
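Aggregation was driven by heparin (20 uM final) acting on recombinant tau […] bearing P301L in 100 mM sodium acetate pH 7; fibrils were detected with Thioflavin T.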
Tau fluor cs = counter-screen for tau fibril formation inhibitors; actives 0.93% (n = 280,000); tau K18 P301L (four-repeat tau fragment) Alexa594 fluorescence, heparin fibrillization; Potency, µM (titrated, usually from 57.7 µM), inactives show at the top dose activity change, negative = decrease; also: nearly all actives have a fitted effect of over 55% in size
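Human K18 P301L tau (15 uM unlabeled plus 0.24 uM Alexa 594-labeled, final) in 100 mM sodium acetate pH 7 was mixed with compound and 20 uM heparin and incubated 6 hr at 37 C.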
Numbers without * were called inactive; u = inconclusive; x = not tested or not shown; [ ] = remark or other dose. Calls follow the shape of the dose curve; as a rule, active = well fitted curve in the direction sought with a large enough effect; inconclusive = small, poorly fitted or top-dose-only effect, or another doubt; inactive = no such curve, though single readings can be large; an effect the other way counts as inactive or inconclusive. % is scaled to controls: 0 for no effect and ±100 for the full control effect; potency is read from the fitted curve at half-maximal effect.

SMILES	Tau fibril FP	VP16 counter	RORgamma inh	Tau ThT inhib	Tau fluor cs
O=[N+]([O-])c1ccc(-c2c[nH]c(=S)[nH]2)cc1	u	-0.1%	-9.0%	25.1µM*	u
Cc1oc2c(c1C(=O)N1CCC(C)CC1)C(=O)c1ccccc1C2=O	-0.1%	u	7.94µM*	-10.8%	-16.7%
CCCN(CC1CC1)C(=S)NC(=O)c1ccc(S(=O)(=O)N2CCOCC2)cc1	-5.1%	0.891µM*	0.355µM*	-6.4%	-8.9%
CCCCCCCCCCCCCCC(F)C(=O)O (centres undefined)	u	-8.5%	10.4%	-8.6%	-4.3%
C/C(CC(=O)NCc1ccccc1)=N\NC(N)=S	-1.0%	-2.2%[10 µM]	10µM*	-8.7%	-6.8%
Cc1ccc(C2(c3ccc(C)cc3)CC2C(=O)Nc2ccc([N+](=O)[O-])cc2O)cc1 (centres undefined)	u	u	u	-13.8%	10µM*[quencher]
COc1ccc(COC(=O)N/N=C2/C[C@@H](O)[C@@H](O)[C@@H]3[C@H]4C(=O)N(c5ccc(F)cc5F)C(=O)[C@@H]4CC[C@H]23)cc1	-5.0%[11.6 µM]	-5.1%[10 µM]	-2.8%[10 µM]	-13.8%[11.5 µM]	-13.3%[11.6 µM]
O=C(NC(=S)Nc1ccccc1N1CCCCC1)c1ccccc1	-19.4%	7.94µM*	1.41µM*	-11.2%	-29.8%
O=C(Cn1nnc(-c2ccccc2)n1)N/N=C/c1cccc([N+](=O)[O-])c1O	10.7%	u	1.78µM*	10µM*	-2.2%
O=C(Cc1ccccc1)Nc1cccc(-c2cn3cccnc3n2)c1	-1.4%	x	x	-0.6%	-10.0%
COc1cc(S(=O)(=O)NCCc2c(C)[nH]c3ccc(C)cc23)ccc1Br	u	x	x	u	14.1µM*[quencher]
C[C@]12CC[C@H]3c4ccc(O)cc4CC[C@@H]3[C@H]1CC[C@@H]2OP(=O)(O)O	x	-8.9%	2.3%[10 µM]	x	x
O=C(Cc1cccs1)Nc1c(C(=O)Nc2ccc(F)cc2)oc2ccccc12	-16.5%	x	x	3.8%	u
CCOc1ccc(C(=O)NCc2nc(-c3ccc(Cl)cc3)no2)cc1OCC	u	x	x	10.9%	-6.5%
O=C(CCl)Nc1cccc2ncccc12	3.7%	u	17.8µM*	-15.6%	-6.4%
Cc1c(Cl)c(-c2n[nH]c(=S)n2-c2ccc(F)cc2)nn1C	-4.3%	-3.6%	12.6µM*	-2.9%	-9.8%
CCN1CCN(Cc2nc3cc(NC(=O)COc4ccc([N+](=O)[O-])cc4)ccc3n2C)CC1	x	-2.1%	-1.2%	x	x
CCN(CC)Cc1cc(O)c(CN(CC)CC)cc1O	u	-1.4%	-13.0%	11.2µM*	u
COc1ccc(NC(=S)N2CCN(C/C=C/c3ccccc3)CC2)cc1OC	7.6%	8.2%	10µM*	-13.9%	-17.8%
CC(=O)Nc1nc(-c2ccc([N+](=O)[O-])cc2)cs1	9.4%	-3.4%	u	-4.8%	-7.3%
COc1ccccc1NC(=S)NNC(=O)c1ccc(Cl)cc1Cl	-0.3%	u	12.6µM*	u	-13.0%
Cc1ccc(S(=O)(=O)c2[nH]c(-c3ccccc3)nc2SCC(N)=O)cc1	-6.5%	x	x	-4.4%	-12.4%
O=c1c(-c2ccc(Cl)cc2)nc2cnc(Nc3ccccc3)nc2n1C[C@H]1CCCO1	x	-3.4%	-2.9%	x	x
COc1cc2[nH]c(Cl)c([N+](=O)[O-])c2cc1OC	u	3.1%	-2.1%	14.1µM*	u
Cc1nc2cc(NC(=O)Nc3nccs3)ccc2n1C	-9.3%	10µM*	u	-8.3%	-9.4%
SMILES	Tau fibril FP	VP16 counter	RORgamma inh	Tau ThT inhib	Tau fluor cs
COc1ccc(-c2nc3ccccc3n3c(-c4cccc(C)c4)c4c(=O)n(C)c(=O)n(C)c4c23)cc1	3.2%	x	x	-6.9%	-5.3%
CNc1cc(C)nc(-n2nc(C)cc2C)n1	3.3%	2.51µM*	0.631µM*	1.7%	0.9%
Cc1ccc(S(=O)(=O)NCC2NCCc3ccccc32)cc1 (centres undefined)	-3.7%	5.6%	17.8µM*	-13.7%	-9.5%
CC(=O)Nc1ccc(SCC(=O)c2c(N)n(Cc3ccccc3)c(=O)n(C)c2=O)cc1	-6.6%	4.0%	21.4%	-18.1%	-19.3%
Cc1ccccc1-c1nc(CS(=O)CC(=O)NC2CCCCC2)c(C)o1 (centres undefined)	x	14.4%	9.1%	x	x
Cc1ccc(/C=N\NC(=O)c2cncc(Br)c2)o1	-0.4%	u	5.01µM*	-11.4%	0.5%
O=C(N/N=C/c1cn(-c2ccccc2)nc1-c1cccs1)c1ccncc1	u	2.24µM*	1.26µM*	u	u
O=S(=O)(/N=C/c1c(O)ccc2ccccc12)c1cccs1	u	-19.0%	u	u	-24.8%
CCc1ccc(/C(C)=N\Nc2ccc([N+](=O)[O-])cc2)cc1	-4.4%	-11.2%	19.8%	3.55µM*	u
COc1ccc(/C=C2\SC(=S)N(CCC(=O)Nc3ccc(O)cc3)C2=O)cc1	x	21.1%	-29.8%	x	x
COc1ccc(Oc2ncc3nc(-c4ccc(OC)cc4)c(=O)n(C4CC4)c3n2)cc1	x	-7.5%	-33.8%	x	x
COc1ccc(/C=C/C2=CC3(C)CC2(C)C(c2ccc(OC)cc2)CC3=O)cc1 (centres undefined)	-2.3%[11.6 µM]	-3.4%[10 µM]	-1.0%[10 µM]	u	-20.3%[11.6 µM]
Cc1cc(NC(=O)c2cc(Cl)ccc2Cl)ccc1-c1cc2ccccc2oc1=O	u	x	x	6.4%	-4.4%
Cc1ccc(S(=O)(=O)/N=C/c2c(O)ccc3ccccc23)cc1	x	u	17.8µM*	x	x
COC(=O)C(Cc1ccc(O)cc1)N1Cc2ccccc2C1=O (centres undefined)	x	-0.5%	-19.9%	x	x
O=C(Nc1nnc(-c2ccco2)o1)c1cccc(N2C(=O)CCC2=O)c1	1.7%	4.2%	-33.4%	-9.2%	-1.7%
COc1ccccc1CNC(=O)c1cc(S(=O)(=O)N2CCCCC2)c[nH]1	x	2.5%	22.6%	x	x
Cn1nnc(NC(=O)c2ccccc2)n1	-6.2%	19.8%	u	5.0%	-2.7%
O=C1CCN(C(=O)c2cccs2)c2ccccc21	-0.9%	3.3%	-11.5%	-11.8%	-12.3%
O=C(N/N=C/c1ccccn1)c1ccc(NC(=O)c2cccc([N+](=O)[O-])c2)cc1	5.1%	-6.6%	-12.8%	u	u

Assay outcomes: PubChem, National Center for Advancing Translational Sciences (NCATS)
